Experimental findings from PubChem BioAssay AID1851 (National Center for Advancing Translational Sciences (NCATS), 2009) are described below.

In general, AC50 refers to the concentration giving half of the maximal activity seen.

Hit rate of the full screen: of about 16,000 compounds, about 5,800 (36%) were called active. Not shown: some 23% with an inconclusive outcome. The list shows a part of the results. Unmarked numbers belong to inactive results. Calls come from the whole dose curve; as a rule, active = well fitted curve in the direction sought with a large enough effect; inconclusive = small, poorly fitted or top-dose-only effect, or effect the other way; inactive = no such curve, though single readings can be large or run the other way.
% is set by controls: 0 for no effect and ±100 for the full control effect.

Cytochrome P450 2C19 (Homo sapiens), sequence (P33261 whole entry, looked up): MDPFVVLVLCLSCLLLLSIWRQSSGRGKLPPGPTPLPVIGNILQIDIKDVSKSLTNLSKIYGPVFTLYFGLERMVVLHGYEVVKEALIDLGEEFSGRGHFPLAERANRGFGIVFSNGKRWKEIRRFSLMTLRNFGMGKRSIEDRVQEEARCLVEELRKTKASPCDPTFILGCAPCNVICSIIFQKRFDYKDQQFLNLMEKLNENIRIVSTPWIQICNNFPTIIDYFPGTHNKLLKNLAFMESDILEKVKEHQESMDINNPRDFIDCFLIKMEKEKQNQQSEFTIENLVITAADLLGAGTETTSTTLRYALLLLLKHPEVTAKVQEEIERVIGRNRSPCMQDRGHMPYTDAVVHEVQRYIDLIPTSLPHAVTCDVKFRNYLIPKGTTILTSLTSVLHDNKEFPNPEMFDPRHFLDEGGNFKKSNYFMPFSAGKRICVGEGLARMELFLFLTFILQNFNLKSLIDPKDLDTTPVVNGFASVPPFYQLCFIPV

The experiment addresses Cytochrome P450 2C19 (Homo sapiens) (UniProt P33261). The experiment can be described thus: Cytochrome panel assay with activity outcomes. Particulars: recombinant CYP, pro-luciferin dealkylation, luminescence, p450-cyp2c19; series mostly up to 57.1 µM.
Take `COC(=O)[C@H]1C[C@@H]1[C@H](NC(=O)c1cnccn1)c1ccccc1`: the AC50 entry is “inactive”.

Regarding `NC(=O)c1cc[n+](CC2=C(C(=O)O)N3C(=O)[C@@H](NC(=O)[C@H](c4ccccc4)S(=O)(=O)[O-])[C@@H]3SC2)cc1`, the AC50 entry was “inactive”.

Turning to `O=C(N/N=C\c1ccc(Sc2ccccn2)o1)c1cccc(Br)c1`, the AC50 was 2.51 µM (active). Same read-out and setting: the figure for `Cc1ccc(S(=O)(=O)Oc2ccc(C3C4=C(CCCC4=O)OC4=C3C(=O)CCC4)cc2)cc1` is 4.47 µM (active).

For `CCCC(=O)Nc1ccc(C(=O)Nc2cc(C(F)(F)F)ccc2Cl)cc1`, the half-maximal activity concentration (AC50) was 20 µM (active).

Turning to `COC(=O)[C@H](C)NC(=O)[C@@H](C)CO`, the activity, negative = inhibition was 35.5% [at 11.4 µM]. On the same count and under the same terms, the same measure for `Cc1cc2c(c(=O)o1)[C@H](O)[C@H]1O[C@@H]1C2=O`: -43.4% [at 11.4 µM].

On to `CCOC(=O)CNc1c(-c2ccccc2)nc2ccc(Cl)cn12`, for which the AC50 is 5.01 µM (active).

Turning to `CC(C)C(=O)C(C)(C)CCc1ccccn1`, the activity, negative = inhibition was -41.1% [at 11.4 µM]. As for `Clc1ccc2c(c1)C(N1CCNCC1)=Nc1ccccc1O2`, the AC50 result was “inactive”. On the same count and under the same terms, the same measure for `CCC(CC)C(=O)Nc1ccc(C)c(O)c1`: 14.1 µM (active).

As for `Cc1ccc(OCC(=O)N/N=C\c2c(C)n(C)c3ccccc23)c([N+](=O)[O-])c1`, the AC50 was 8.91 µM (active).

In the case of `CCCCCCCCOC1OC(CO)C(O)C(O)C1NC(C)=O` (stereo not drawn), the AC50 entry was “inactive”.

Regarding `O=C(COc1ccccc1C(=O)N/N=C\c1ccc(O)c(O)c1)N/N=C/c1ccc(O)c(O)c1`, the AC50 is 15.8 µM (active). For `CCCc1ccc(Oc2cc(C)nc(N3CCOCC3)n2)cc1`, the AC50 was 11.2 µM (active). On the same count and under the same terms, the same measure for `CN(C(=O)CC(NC(=O)c1ccccc1)(c1ccccc1)c1ccccc1)c1ccccc1`: 11.2 µM (active). For the compound `Cn1c(=N)c(S(=O)(=O)c2ccc(F)cc2)cc2c(=O)n3ccccc3nc21`, the AC50 is 11.2 µM (active).

As to `c1ccc(-c2noc(CSc3nnnn3C3CCCCC3)n2)cc1`, the AC50 is 1.26 µM (active). The same measure, in the same setting: the same measure for `O=C(Cc1cccs1)N1CCC(c2nc3c(nnn3Cc3ccccc3Cl)c(=O)[nH]2)CC1`: 2 µM (active). With `CCCn1nc2cc(C(=O)NCc3ccccc3OC)ccc2c1OCC`, the AC50 was 20 µM (active). Still for that read-out and setting: the same measure for `COc1ccc(NC(=O)CSc2ccc3c4c(cccc24)C(=O)c2ccccc2-3)cc1`: 0.708 µM (active). Consider `CN(C)/C=N/c1ncc(C(=O)c2ccc3ccccc3c2)s1`, for which the AC50 was 14.1 µM (active). Take `O=C(c1cnc(-c2ccccc2)s1)c1ccc(Cl)cc1Cl`: the AC50 was 2.24 µM (active). Consider `CCOC(=O)COc1ccc(/C=C/[N+](=O)[O-])c(OCC(=O)OCC)c1`, for which the AC50 was 6.31 µM (active). On to `Cn1c(=O)c(-c2cc(F)cc(F)c2)nc2cnc(Oc3ccccc3)nc21`, for which the AC50 entry is “inactive”. For `Cn1c(N)nc2c(nc(OCc3ccccc3)n2[C@@H]2O[C@H](CO)[C@@H](O)[C@@H]2O)c1=O`, the activity, negative = inhibition was -3.29% [at 11.4 µM].

For the compound `OC(c1ccccc1)(c1ccc(F)cc1)C(c1ccccc1)N1CCOCC1` (stereo not drawn), the AC50 is 2.82 µM (active). Same read-out and setting: the same measure for `CCCCCC(=O)Nc1cc2[nH]c(=O)cc(COC)c2cc1C`: “inactive”. For the compound `Cn1c(SCc2nnc(-c3ccc(F)cc3)o2)nnc1C1COc2ccccc2O1` (stereo not drawn), the half-maximal activity concentration (AC50) is 17.8 µM (active). For `CC(C)CC(=O)N[C@H](C(=O)N[C@H](C(=O)N[C@@H](CC(C)C)[C@H](O)CC(=O)N[C@@H](C)C(=O)N[C@@H](CC(C)C)[C@H](O)CC(=O)O)C(C)C)C(C)C`, the AC50 entry was “inactive”.

As to `CCOc1ccccc1NC(=O)C1Cc2ccccc2CN1S(C)(=O)=O` (stereo not drawn), the AC50 was 7.94 µM (active). On the same count and under the same terms, the same measure for `COC(=O)c1ccc(Cl)c(NC(=O)c2ccc(-c3ccccc3)cc2)c1`: “inactive”; for `O=C(c1cnc(N2CCN(c3ncccn3)CC2)c2ccccc12)N1CCN(c2ncccn2)CC1`: 10 µM (active). `CCOc1ccc2ccccc2c1C(=O)N[C@@H]1C(=O)N2[C@@H]1SC(C)(C)[C@@H]2C(=O)O`: the AC50 result is “inactive”. Take `CCOc1ccc(Cc2nccc3cc(OCC)c(OCC)cc23)cc1OCC`: the activity, negative = inhibition is 8.39% [at 25.6 µM]. Consider `O=C(Nc1cc(C(F)(F)F)ccc1N1CCCCC1)c1ccc(Br)o1`, for which the AC50 is 11.2 µM (active).

As to `O=C(c1cccc(F)c1)N1CCC2(CC1)CN(c1ccc(-c3ccccc3)cc1)C2`, the AC50 result was “inactive”. On to `CC(C)(C)[C@@]1(O)CCN2C[C@@H]3c4ccccc4CCc4cccc(c43)[C@@H]2C1`, for which the AC50 entry was “inactive”. As for `CN1CCN(NC(=O)CN2C(=O)/C(=C/c3c(Cl)cccc3Cl)SC2=S)CC1`, the AC50 is 4.47 µM (active). On the same count and under the same terms, the same measure for `CCOC(=O)c1ccc(S(=O)(=O)Nc2ccc3cn[nH]c3c2)cc1`: 3.16 µM (active); for `O=c1[nH]ncn2cccc12`: “inactive”.

Regarding `NC(=O)C1=CN([C@@H]2O[C@@H](COP(=O)(O)OP(=O)(O)OC[C@@H]3O[C@H](n4cnc5c(N)ncnc54)[C@@H](OP(=O)(O)O)[C@@H]3O)[C@H](O)[C@@H]2O)C=CC1`, the AC50 result was “inactive”. Take `Cc1ccc(-n2ccnc2SCC(=O)N(CC(C)C)C2CCS(=O)(=O)C2)c(C)c1` (stereo not drawn): the AC50 is 10 µM (active). As to `NC(N)=NC(N)=Nc1ccc(S(N)(=O)=O)cc1`, the activity, negative = inhibition is 28.1% [at 11.4 µM]. In the case of `OC[C@@H]1O[C@@H](N2CCN([C@@H]3O[C@@H](CO)[C@@H](O)[C@H](O)[C@H]3O)CC2)[C@@H](O)[C@H](O)[C@H]1O`, the activity, negative = inhibition is 29.2% [at 11.4 µM]. On to `CN1C(=O)C[C@H](c2ccccc2)C1=O`, for which the AC50 entry is “inactive”. In the case of `Cc1nc(CN2CCCCC2)c(O)c(=O)[nH]1`, the activity, negative = inhibition was -22.5% [at 11.4 µM]. On to `COC(=O)C1=C(C)NC2=C(C(=O)CCC2)C1c1cn(Cc2ccc(Cl)cc2Cl)nc1-c1ccccc1` (stereo not drawn), for which the AC50 is 2.24 µM (active). Still for that read-out and setting: the entry for `CCS(=O)(=O)c1ccc2c(c1)N(S(C)(=O)=O)CC(C(=O)NCCOC)O2` (stereo not drawn) is “inactive”; for `C#C[C@]1(O)CC[C@@H]2[C@H]3CCC4=CCCC[C@@H]4[C@@H]3CC[C@@]21C` it is 3.98 µM (active). Still for that read-out and setting: the entry for `CCCCCCCCCCCCCCCC(=O)NC(C)C` is “inactive”; for `Clc1ccc(N2CCCCCC2)nn1` it is “inactive”. Consider `COCCn1nc2cc(C(=O)NCC34CC5CC(CC(C5)C3)C4)ccc2c1OC`, for which the AC50 result is “inactive”.

Take `O=C(c1ccco1)N1CCC2(CCN(Cc3nccs3)CC2)CC1`: the AC50 entry is “inactive”.

As for `COc1ccc(/C=N/NC(=O)c2ccn[nH]2)cc1COc1ccc(F)cc1`, the AC50 was 3.55 µM (active).

With `NC(=O)C1(N2CCCCC2)CCN(C(=S)Nc2ccc(Cl)cc2)CC1`, the AC50 is 3.16 µM (active).

Consider `CC1=C[N+](=O)c2ccccc2[N+]1=O`, for which the activity, negative = inhibition was 5.82% [at 11.4 µM].

Take `NS(=O)(=O)c1cc2c(cc1Cl)=NC(CCC(=O)O)=NS=2(=O)O`: the activity, negative = inhibition is 22.1% [at 11.4 µM]. Take `Cc1nc2ccccn2c1/C(O)=C1\C(=O)C(=O)N(CCCn2ccnc2)C1c1ccncc1` (stereo not drawn): the AC50 entry was “inactive”. As to `CCOC(=O)C1CCCN(C(=O)c2cc3nc(-c4ccc5c(c4)OCO5)cc(C(F)(F)F)n3n2)C1` (stereo not drawn), the AC50 is 14.1 µM (active).

Consider `CC(C)c1ccc2nc3sc(C(=O)N4CCc5ccccc5C4)c(N)c3cc2c1`, for which the AC50 was 3.55 µM (active). Same read-out and setting: the figure for `COc1ccc(C(=O)NCC(c2ccc(F)cc2)N2CCOCC2)cc1S(=O)(=O)N1CCCC1` (stereo not drawn) is 6.31 µM (active); for `CCCC(=O)NC(Nc1ccccc1F)C(Cl)(Cl)Cl` (stereo not drawn) it is 2.82 µM (active); for `C/C(=N\OC(=O)c1ccc(F)cc1)c1nccs1` it is 17.8 µM (active). In the case of `CC(C)(C)NC(=O)C(=O)N/N=C/c1ccc(Br)cc1`, the AC50 was 14.1 µM (active). Still for that read-out and setting: the figure for `COc1ccc(C(=O)/C=C2/c3ccccc3CC(C)(C)N2C)cc1` is 15.8 µM (active). For `Cc1cc(C)cc(C(=O)N(C)[C@H](Cc2ccc(-c3ccccc3)cc2)C(=O)N[C@@H](Cc2c[nH]c3ccccc23)C(=O)O)c1`, the AC50 is 10 µM (active). The same measure, in the same setting: the same measure for `Cc1ccc(S(=O)(=O)N(CCCN2CCCC2=O)Cc2cc3c(C)ccc(C)c3[nH]c2=O)cc1`: 11.2 µM (active); for `CS(=O)(=O)Nc1ccc([N+](=O)[O-])cc1Oc1ccccc1`: “inactive”.

Take `CCOC(=O)c1c(C)n(C)c2ccc(OC(=O)c3ccco3)cc12`: the AC50 was 5.01 µM (active). Still for that read-out and setting: the figure for `O=C(Nc1cc2c(oc1=O)CCCC2=O)c1ccc(Cl)cc1` is 22.4 µM (active).

For `CN1CCc2cc(Cl)c(O)cc2[C@H](c2ccccc2)C1`, the AC50 entry was “inactive”. Still for that read-out and setting: the same measure for `Cc1ccc(CS(=O)(=O)CCC(=O)NCc2ccccn2)cc1`: “inactive”. `COc1cccc(-c2[nH]nc3c2C(c2ccc(C)o2)C(C#N)=C(N)O3)c1` (stereo not drawn): the half-maximal activity concentration (AC50) was 1.78 µM (active).

Take `COc1ccc(CCNC(=O)CCCCCN2C(=O)c3ccccc3C2=O)cc1`: the half-maximal activity concentration (AC50) was 2.51 µM (active).

Regarding `COc1ccc(/C=C/C(=O)Nc2ccccc2C(=O)N2CCCC2)cc1`, the AC50 result is “inactive”.

Take `CC(CCc1ccccc1)NC(=O)C(=O)NCCO` (stereo not drawn): the AC50 is 31.6 µM (active). For the compound `CN=C1S/C(=C\c2ccc(Sc3ccc(Cl)cc3)o2)C(=O)N1C`, the AC50 result is “inactive”.

Consider `COc1ccc(CNc2ncncc2-c2ccc(C(=O)N(C)C)cc2)c(OC)c1`, for which the AC50 was 15.8 µM (active). On to `COc1ccc(C(=O)NCC(=O)OCc2cccc(Br)c2)cc1`, for which the AC50 is 3.55 µM (active). In the case of `Cc1ccc(S(=O)(=O)N[C@H]2COC(=O)C/C=C\[C@@H](C)COC(=O)C/C=C\[C@@H]2C)cc1`, the activity, negative = inhibition is 12.1% [at 11.4 µM]. In the case of `CCCCNc1ccc(C(=O)OCCOCCOCCOCCOCCOCCOCCOCCOCCOC)cc1`, the activity, negative = inhibition was 2.87% [at 25.6 µM]. Same read-out and setting: the same measure for `CN(C)c1ncnc2c1ncn2CCn1cnc2c(N(C)C)ncnc21`: 27.8% [at 11.4 µM]. As for `COc1cccc(NC(=O)COC(=O)c2c3c(nc4ccccc24)CCC(C)C3)c1` (stereo not drawn), the AC50 was 3.98 µM (active). Still for that read-out and setting: the same measure for `Cn1c(=O)c(-c2cccc(Cl)c2)nc2cncnc21`: “inactive”; for `CN(C)c1ncc2nc(-c3cccs3)c(=O)n(-c3ccccc3)c2n1`: “inactive”. As to `CC(C)c1nc2oc3ccccc3c(=O)c2c(=O)n1-c1ccccc1`, the AC50 entry was “inactive”. For the compound `COCCNc1ncnc2ccc(-c3c(C)noc3C)cc12`, the AC50 was 10 µM (active).

As to `O=C1c2ccccc2CCC12N=NCC2c1ccc(Cl)cc1` (stereo not drawn), the AC50 is 0.562 µM (active). With `COc1cc(-c2nnc(SCC(=O)Nc3ccc4c(c3)OCCO4)o2)cc(OC)c1OC`, the half-maximal activity concentration (AC50) is 11.2 µM (active). Consider `O=c1[nH]ccc2c(O)cccc12`, for which the AC50 entry is “inactive”. For `C1CCC(N=C(NC23CC4CC(CC(C4)C2)C3)N2CCOCC2)CC1`, the AC50 entry is “inactive”. Regarding `Nc1ccc(S(=O)(=O)NCCS(=O)(=O)O)cc1`, the activity, negative = inhibition was 22.1% [at 11.4 µM].
